The results in this text go back to PubChem BioAssay.

Inconclusive results are not listed. Calls of active or inactive are those of the source.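 The calls were made as follows, unless noted: active = inhibition above the screen-wide mean plus 3 SD, about 51%; inactive = the rest.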

Test [1] is described as follows: rapamycin-like changes in RPL19A-GFP expression – cell-based, S. cerevisiae, multiplex flow cytometry, primary screen (AID 1862; in the data active = percent of DMSO control GFP below about 86%;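 also: lower values mimic rapamycin by blocking the RPL19A rise seen in DMSO cells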). The following applies: S. cerevisiae RPL19A-GFP strain, flow cytometry fluorescence, 3 h; at 10 µM; stronger effect = lower value.
The nature of test [2]: TOR pathway GLN3 branch reporter MEP2-GFP changes – S. cerevisiae, multiplex flow cytometry, primary screen (AID 1867;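 active = GFP response, as percent of the DMSO control, above the screen-wide mean plus 3 SD, about 139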;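 also: median GFP channel fluorescence of barcode-gated MEP2-GFP cells measured by flow cytometry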). As to conditions: S. cerevisiae MEP2-GFP strain, 3 h, at 10 µM, stronger effect = higher value, 100% means same as DMSO wells. (In general: Flow cytometry measures light scatter and fluorescence of single cells or particles in a stream.)
Test [3] is described as follows: TOR pathway RTG branch CIT2 reporter changes – S. cerevisiae, GFP fusion, multiplex flow cytometry, primary screen (AID 1870;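 active = percent response above a set limit, the screen-wide mean plus 3 SD, cut at about 130% in these data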;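 also: barcoded CIT2-GFP strain pooled with four other GFP strains with rapamycin as positive control; median GFP fluorescence per well over plate mean of DMSO wells so 100% = DMSO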). The following applies: S. cerevisiae CIT2-GFP expression, 3 h, at 10 µM, stronger effect = higher value.
A short description of test [4]: TOR pathway LAP4-GFP level changes – S. cerevisiae, multiplex flow cytometry, primary screen (AID 1873;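 active = GFP signal, as percent of the solvent control, above the screen mean plus 3 SD, about 149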). The following applies: S. cerevisiae LAP4-GFP expression, 3 h, at 10 µM, stronger effect = higher value.
Test [5] can be described thus: yeast AGP1-GFP level changes, GLN3 branch – cell-based, multiplex flow cytometry, S. cerevisiae, primary screen (AID 1887;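 active = GFP signal above the screen-wide mean plus 3 SD, that is over about 124.5% of the solvent control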;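 also: AGP1-GFP fusion strain of S. cerevisiae within a five-strain barcoded multiplex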). The following applies: 3 h, at 10 µM, stronger effect = higher value.
Test [6] can be described thus: reduced mouse 2C T cell binding to pMHC/ICAM-1 vesicles – MLPCN validation set, flow cytometry, LFA-1/ICAM-1 modulator project, pilot screen (AID 2523;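 active = response below a set limit, under 55% cells CD8-positive and vesicle-bound, and CD8 cells' 90th-percentile brightness under 279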;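 as to vesicle binding response: mean PE anti-B7-1 fluorescence of CD8+ cells relative to row control; 100% = QL9-loaded vesicles with DMSO vehicle in the same plate row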). The following applies: 2C mouse CD8+ T cells, at 7 µM, stronger effect = lower value; double positive events: measured here: CD8+/vesicle+ event percentage.
The target of test [7] is Integrin beta-1 (Homo sapiens) + Integrin alpha-4 (Homo sapiens) (UniProt P13612+P05556). The test can be described thus: alpha4beta1 integrin LIBS antibody binding reduction – U937 cells, HUTS-21 mAb, flow cytometry, validation set, VLA-4 allosteric modulator project, pilot screen (AID 2674;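 active = inhibition above 50%, about 3 SD of the validation set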;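 also: antibody binding induced by the VLA-4 ligand LDV present at three times its Kd; 0% = LDV ligand with antibody and no compound and 100% = antibody without LDV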). As to conditions: HUTS-21 LIBS mAb binding, at 6.7 µM, stronger effect = higher value, binding induced by LDV ligand.

Test [8] can be described thus: calorie-restriction mimetic ROS inhibitors, yeast – validation compound set, pilot screen (AID 2706;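 active = superoxide response below 65% of plate, a cut near 3 SD across the whole screen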;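 also: yeast exposed to compound for one week at 30 degrees C before staining; 100% = mean of all compound wells on the same plate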). As to conditions: S. cerevisiae aging, superoxide DHE fluorescence; at 10 µM; stronger effect = lower value.
Test [9] addresses Beta-adrenergic receptor kinase 1 (Homo sapiens) (UniProt P25098). The experiment in a line: GRK2 binders displacing RNA aptamer, biochemical, validation, human GRK2, bead flow cytometry (AID 488806;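 active = aptamer binding inhibition above 30%, about 3 SD of noise from non-fluorescent compounds; inactive = inhibition at or below 30%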). As to conditions: bead-bound GRK2, FAM-aptamer displacement, at 10 µM, stronger effect = higher value.
Test [10] concerns the target Beta-2 adrenergic receptor (Homo sapiens) (UniProt P07550). The experiment in a line: agonist-induced loss of surface beta2AR – cell-based, FAP fluorogen, flow cytometry, validation set, pilot screen (AID 504459;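 active = percent response above 42, roughly 3 SD of non-fluorescent test compounds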;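 also: agonist-driven loss of surface beta2AR via internalization measured by FAP dye flow cytometry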). As to conditions: Am2.2-beta2AR cells, at 10 µM, stronger effect = higher value.
The target in test [11] is AP-2 complex subunit beta (Homo sapiens) (UniProt P63010). The test can be described thus: beta-arrestin/AP2 interaction blockers – biochemical, validation set, GST-AP2 beads, flow cytometry, pilot screen (AID 504541;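 active = inhibition above 54%, about 3 SD of non-fluorescent compounds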;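 also: AP2 carries R879A mutation and is captured from E. coli lysate; bead-bound FITC arrestin peptide fluorescence measuring arrestin peptide binding to AP2; 0% = DMSO wells and 100% = excess unlabeled arrestin peptide control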). The following applies: FITC arrestin peptide, at 10 µM, stronger effect = higher value, AP2 beta2 appendage fragment, R879A mutant.
Test [12] in a line: cytosolic pH regulators acting via V-ATPase – S. cerevisiae, pHLuorin, HTS validation (AID 504600; in the data active = response above about 15%;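 also: plate controls were DMSO for no effect and reference compound for full effect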). The following applies: V-ATPase proton transport, at 10 µM, stronger effect = higher value.
Test [13] has as its system anti-desmoglein-3 scFv antibody binding to human DSG3. The experiment in a line: blockers of pathogenic pemphigus antibody–desmoglein-3 binding – biochemical, validation compound set, bead-based, flow cytometry, pilot screen (AID 588368;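 active = binding below the plate cutoff, the plate median minus 3 SD, with a reading above zero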;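 also: signal is the median channel fluorescence of bead-bound GFP antibody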). As to conditions: Protein G beads, DSG3-Fc, scFv-GFP binding, at 10 µM, stronger effect = lower value.
A short description of test [14]: Nile Red efflux blockade in pump-expressing yeast – validation compound set, multiplex, phenotypic, pilot screen (AID 588506;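 active = efflux inhibition above 0.42, the validation set average plus 4 SD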;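 also: Nile Red retained in cells so higher fluorescence means more efflux inhibition; 0 = negative control wells and 1 = enniatin B 25 µM full block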). As to conditions: S. cerevisiae pump-expressing triplex, Nile Red efflux flow cytometry; at 10 µM; stronger effect = higher value; the pumps come from Candida albicans.
In test [15] the target is ATP-binding cassette sub-family B member 6 (Homo sapiens) (UniProt Q9NP58). The test can be described thus: blockers of ABCB6-driven porphyrin uptake – K562-ABCB6 cells, flow cytometry, validation set, pilot screen (AID 588550).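 Also: 0% = DMSO wells and 100% = benzethonium chloride 70 µM positive control.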 The following applies: K562-ABCB6 porphyrin accumulation, 1 h, at 10 µM, stronger effect = higher value.
A short description of test [16]: AML differentiation inducers, ER-HoxA9 marrow cells – cell-based, GFP/MAC1 double positive, flow cytometry, validation set, primary screen (AID 588685;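 active = differentiation response of at least 50%, scaled between solvent and reference control, from cells with both markers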;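 also: compound exposure lasts four days before antibody staining and flow analysis; 0% = DMSO wells and 100% = 5 µM fulvestrant positive control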). As to conditions: stronger effect = higher value, normalized: vehicle 0, fulvestrant 100.

Sequence of AP-2 complex subunit beta (Homo sapiens) (P63010 whole entry, looked up, the tested form may be a part, one chain of several): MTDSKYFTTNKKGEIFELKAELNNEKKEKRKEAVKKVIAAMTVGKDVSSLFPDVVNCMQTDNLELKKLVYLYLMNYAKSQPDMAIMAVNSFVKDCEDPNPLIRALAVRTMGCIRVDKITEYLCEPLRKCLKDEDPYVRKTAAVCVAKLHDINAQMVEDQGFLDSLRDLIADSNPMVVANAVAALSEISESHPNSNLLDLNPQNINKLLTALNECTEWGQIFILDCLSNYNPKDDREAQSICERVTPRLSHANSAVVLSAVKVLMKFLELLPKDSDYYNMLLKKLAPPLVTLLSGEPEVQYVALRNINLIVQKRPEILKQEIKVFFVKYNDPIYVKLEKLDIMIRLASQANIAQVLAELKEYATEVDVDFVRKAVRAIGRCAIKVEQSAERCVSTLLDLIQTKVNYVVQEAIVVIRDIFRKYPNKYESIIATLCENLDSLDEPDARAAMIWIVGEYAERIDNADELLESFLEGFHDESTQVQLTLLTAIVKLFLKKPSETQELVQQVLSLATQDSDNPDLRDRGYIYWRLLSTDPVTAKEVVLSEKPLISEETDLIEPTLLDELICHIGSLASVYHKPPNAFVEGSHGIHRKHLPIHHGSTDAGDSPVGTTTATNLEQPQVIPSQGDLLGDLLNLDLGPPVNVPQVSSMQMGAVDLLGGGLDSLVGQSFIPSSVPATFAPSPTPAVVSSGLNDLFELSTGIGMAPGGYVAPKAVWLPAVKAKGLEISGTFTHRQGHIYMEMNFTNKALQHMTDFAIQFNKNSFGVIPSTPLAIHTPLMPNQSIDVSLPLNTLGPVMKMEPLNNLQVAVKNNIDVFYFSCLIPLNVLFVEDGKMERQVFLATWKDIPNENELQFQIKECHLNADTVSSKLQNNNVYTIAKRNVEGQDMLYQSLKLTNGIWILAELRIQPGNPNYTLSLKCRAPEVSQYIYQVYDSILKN
Sequence of Beta-2 adrenergic receptor (Homo sapiens) (P07550 whole entry, looked up): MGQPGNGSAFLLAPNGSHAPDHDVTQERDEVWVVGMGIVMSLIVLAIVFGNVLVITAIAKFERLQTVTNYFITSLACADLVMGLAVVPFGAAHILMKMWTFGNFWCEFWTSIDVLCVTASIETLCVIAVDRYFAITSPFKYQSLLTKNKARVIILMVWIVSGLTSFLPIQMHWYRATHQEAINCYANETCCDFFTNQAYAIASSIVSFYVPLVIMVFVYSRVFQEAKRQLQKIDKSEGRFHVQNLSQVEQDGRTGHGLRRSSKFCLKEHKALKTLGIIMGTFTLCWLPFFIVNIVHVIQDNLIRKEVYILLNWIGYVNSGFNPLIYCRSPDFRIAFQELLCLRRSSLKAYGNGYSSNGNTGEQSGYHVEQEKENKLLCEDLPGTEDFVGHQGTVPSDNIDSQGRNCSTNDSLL
Sequence of ATP-binding cassette sub-family B member 6 (Homo sapiens) (Q9NP58 whole entry, looked up): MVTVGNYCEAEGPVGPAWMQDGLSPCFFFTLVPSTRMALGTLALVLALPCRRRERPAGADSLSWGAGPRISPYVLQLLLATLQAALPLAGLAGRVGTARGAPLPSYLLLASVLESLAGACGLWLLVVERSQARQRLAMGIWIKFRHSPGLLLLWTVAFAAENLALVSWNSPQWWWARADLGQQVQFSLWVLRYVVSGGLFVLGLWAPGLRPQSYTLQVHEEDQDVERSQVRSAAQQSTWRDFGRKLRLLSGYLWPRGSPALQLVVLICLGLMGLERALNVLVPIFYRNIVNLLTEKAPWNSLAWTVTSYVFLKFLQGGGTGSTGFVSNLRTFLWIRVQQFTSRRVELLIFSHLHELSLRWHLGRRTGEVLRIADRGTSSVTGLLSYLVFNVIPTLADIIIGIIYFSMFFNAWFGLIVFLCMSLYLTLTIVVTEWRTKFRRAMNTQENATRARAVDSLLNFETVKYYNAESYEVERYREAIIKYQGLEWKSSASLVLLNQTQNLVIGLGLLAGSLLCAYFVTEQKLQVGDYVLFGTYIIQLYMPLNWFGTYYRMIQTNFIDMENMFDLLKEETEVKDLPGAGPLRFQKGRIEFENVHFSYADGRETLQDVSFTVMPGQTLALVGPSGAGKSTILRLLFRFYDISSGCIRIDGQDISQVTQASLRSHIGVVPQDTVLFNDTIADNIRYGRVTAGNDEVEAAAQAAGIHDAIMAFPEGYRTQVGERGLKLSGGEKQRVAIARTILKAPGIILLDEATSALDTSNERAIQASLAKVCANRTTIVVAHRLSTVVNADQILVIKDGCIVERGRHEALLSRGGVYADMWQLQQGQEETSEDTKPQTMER
Sequence of Beta-adrenergic receptor kinase 1 (Homo sapiens) (P25098 whole entry, looked up): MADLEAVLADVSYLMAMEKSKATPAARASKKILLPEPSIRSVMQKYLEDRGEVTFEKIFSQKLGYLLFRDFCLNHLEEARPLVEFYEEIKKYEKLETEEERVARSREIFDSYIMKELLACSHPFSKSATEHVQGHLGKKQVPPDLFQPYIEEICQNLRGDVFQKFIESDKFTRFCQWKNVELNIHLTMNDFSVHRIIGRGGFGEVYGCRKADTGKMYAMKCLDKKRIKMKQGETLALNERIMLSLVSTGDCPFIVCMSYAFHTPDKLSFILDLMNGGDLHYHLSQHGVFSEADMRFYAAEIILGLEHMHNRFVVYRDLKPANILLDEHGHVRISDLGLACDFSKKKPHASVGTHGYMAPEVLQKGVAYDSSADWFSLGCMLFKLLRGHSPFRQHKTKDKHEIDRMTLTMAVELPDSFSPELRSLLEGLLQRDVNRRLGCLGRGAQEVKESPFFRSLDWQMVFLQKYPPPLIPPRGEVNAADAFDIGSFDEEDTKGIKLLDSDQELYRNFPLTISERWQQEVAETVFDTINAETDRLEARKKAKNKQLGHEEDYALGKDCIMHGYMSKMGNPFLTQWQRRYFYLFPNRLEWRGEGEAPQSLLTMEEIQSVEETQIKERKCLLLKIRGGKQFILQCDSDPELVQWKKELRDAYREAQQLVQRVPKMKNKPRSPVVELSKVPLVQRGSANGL
Sequence of Integrin beta-1 (Homo sapiens) + Integrin alpha-4 (Homo sapiens) (P05556 whole entry, looked up): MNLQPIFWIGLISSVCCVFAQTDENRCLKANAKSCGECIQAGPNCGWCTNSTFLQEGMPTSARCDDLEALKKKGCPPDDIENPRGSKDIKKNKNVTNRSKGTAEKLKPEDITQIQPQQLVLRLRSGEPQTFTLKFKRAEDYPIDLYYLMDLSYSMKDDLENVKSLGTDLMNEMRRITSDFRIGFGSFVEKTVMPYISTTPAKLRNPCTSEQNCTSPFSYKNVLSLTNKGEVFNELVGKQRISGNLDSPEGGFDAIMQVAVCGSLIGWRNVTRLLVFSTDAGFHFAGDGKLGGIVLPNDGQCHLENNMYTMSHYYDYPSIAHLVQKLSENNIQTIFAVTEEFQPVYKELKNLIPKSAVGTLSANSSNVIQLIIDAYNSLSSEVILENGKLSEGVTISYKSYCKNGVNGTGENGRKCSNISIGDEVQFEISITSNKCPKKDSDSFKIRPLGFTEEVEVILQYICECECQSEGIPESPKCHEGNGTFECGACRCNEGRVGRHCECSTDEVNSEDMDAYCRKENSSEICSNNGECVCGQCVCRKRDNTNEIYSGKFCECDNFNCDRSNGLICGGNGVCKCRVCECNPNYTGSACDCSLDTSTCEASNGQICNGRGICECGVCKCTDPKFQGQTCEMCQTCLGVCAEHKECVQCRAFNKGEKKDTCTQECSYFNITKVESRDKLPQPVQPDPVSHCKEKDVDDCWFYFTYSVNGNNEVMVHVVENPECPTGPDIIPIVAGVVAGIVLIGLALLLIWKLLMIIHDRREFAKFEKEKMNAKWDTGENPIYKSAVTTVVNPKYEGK
Sequence of Integrin beta-1 (Homo sapiens) + Integrin alpha-4 (Homo sapiens) (P13612 whole entry, looked up): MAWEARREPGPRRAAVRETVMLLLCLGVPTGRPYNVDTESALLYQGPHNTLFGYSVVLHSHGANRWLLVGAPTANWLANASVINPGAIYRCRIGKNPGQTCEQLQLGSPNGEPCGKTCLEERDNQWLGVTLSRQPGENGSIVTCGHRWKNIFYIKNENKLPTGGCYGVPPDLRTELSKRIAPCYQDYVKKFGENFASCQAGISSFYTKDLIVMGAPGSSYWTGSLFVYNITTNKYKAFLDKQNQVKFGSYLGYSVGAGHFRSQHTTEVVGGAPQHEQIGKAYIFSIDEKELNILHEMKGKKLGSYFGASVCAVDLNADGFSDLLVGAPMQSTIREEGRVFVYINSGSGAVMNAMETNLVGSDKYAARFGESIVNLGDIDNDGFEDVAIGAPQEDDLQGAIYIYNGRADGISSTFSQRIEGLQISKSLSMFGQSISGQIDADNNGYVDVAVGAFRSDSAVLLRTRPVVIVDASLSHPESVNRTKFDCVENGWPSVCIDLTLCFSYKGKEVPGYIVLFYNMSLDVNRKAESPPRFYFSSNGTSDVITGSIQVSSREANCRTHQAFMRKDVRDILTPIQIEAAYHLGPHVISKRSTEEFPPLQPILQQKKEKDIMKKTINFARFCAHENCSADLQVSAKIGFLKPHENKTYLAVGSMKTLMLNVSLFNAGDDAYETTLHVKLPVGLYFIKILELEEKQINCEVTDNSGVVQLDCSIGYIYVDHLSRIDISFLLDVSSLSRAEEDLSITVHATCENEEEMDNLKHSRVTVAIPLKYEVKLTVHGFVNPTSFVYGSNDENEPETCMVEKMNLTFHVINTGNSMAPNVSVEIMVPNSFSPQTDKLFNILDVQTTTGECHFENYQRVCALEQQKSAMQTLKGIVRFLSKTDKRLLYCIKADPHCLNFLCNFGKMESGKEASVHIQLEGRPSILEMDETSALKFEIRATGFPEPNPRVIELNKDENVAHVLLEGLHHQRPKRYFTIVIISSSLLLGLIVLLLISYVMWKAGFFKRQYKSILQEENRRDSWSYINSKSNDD

In the case of `COc1ccc(/C=C\c2cc(OC)c(OC)cc2CC[N+](C)(C)C)cc1OC`, in test [1], the percent of DMSO control GFP was 96.3% (inactive). In addition, the GFP response vs DMSO in [2] is 102% (inactive); in [4] it was 122% (inactive). The percent response of DMSO control in test [3] was 101% (inactive). Besides, the GFP response, % of DMSO in test [5] is 103% (inactive). For the same compound, the double positive events in [6] was 57.8%. Further, the vesicle binding response in test [6] was 216% (inactive). Also, the inhibition (commonly the change of the read-out against control, counted positive when it falls) in test [7] was -4.52% (inactive); in test [11], -9.15% (inactive); in test [15] it was 2% (inactive). In addition, the superoxide response (% of plate) in test [8] was 108% (inactive). Further, in test [9], the aptamer binding inhibition was -3% (inactive). For the same compound, the response is -7.25% (inactive) in [10] and 0.95% (inactive) in [12]. For the same compound, the binding (% of control) in test [13] was 103% (inactive). Besides, in [14], the efflux inhibition (fraction of control) was 0.26 (inactive). In addition, in [16], the differentiation response is -0.8% (inactive).

On to `c1ccc(-c2ccc(C(c3ccccc3)n3ccnc3)cc2)cc1` (stereo not given), for which, in [1], the percent of DMSO control GFP is 99.8% (inactive). Moreover, the values for the GFP response vs DMSO in test [2] and in test [4] were 104% (inactive) and 115% (inactive), respectively. Moreover, the percent response of DMSO control in test [3] was 101% (inactive). The GFP response, % of DMSO in test [5] was 111% (inactive). Moreover, the double positive events in test [6] is 66.2%. Moreover, the vesicle binding response in test [6] was 187% (inactive). The inhibition in test [7] was 8.25% (inactive); in test [11] it was -14.1% (inactive); in test [15], 0% (inactive). For the same compound, in test [8], the superoxide response (% of plate) was 209% (inactive). Moreover, in test [9], the aptamer binding inhibition was 7% (inactive). In addition, the response in [10] is 0.23% (inactive); in test [12] it was 15.5% (active). Besides, the binding (% of control) in test [13] is 101% (inactive). In addition, the efflux inhibition (fraction of control) in test [14] is -0.04 (inactive). Also, the differentiation response in test [16] is -2.03% (inactive).

For `COc1ccc2c(c1)c(=O)oc1cc3occ(C(C)(C)C)c3cc12`, the percent of DMSO control GFP in test [1] was 103% (inactive). The GFP response vs DMSO in test [2] is 105% (inactive); in [4], 109% (inactive). Besides, the percent response of DMSO control in test [3] is 103% (inactive). The GFP response, % of DMSO in test [5] was 108% (inactive). In [6], this compound returned a double positive events of 60%. Besides, the vesicle binding response in test [6] is 138% (inactive). Further, the inhibition in test [7] was 9.95% (inactive); in [11], 42.4% (inactive); in test [15], 0% (inactive). Also, in [8], the superoxide response (% of plate) was 92.5% (inactive). Further, the aptamer binding inhibition in [9] was 0% (inactive). The response in test [10] is -15.7% (inactive); in [12] it was 29.4% (active). The binding (% of control) in test [13] is 93.8% (inactive). Moreover, the efflux inhibition (fraction of control) in test [14] is 0.21 (inactive). In addition, the differentiation response in [16] is -14.8% (inactive).

For `Cc1cccc(Nc2ncccc2C(=O)O)c1C`, in [1], the percent of DMSO control GFP is 103% (inactive). Besides, the GFP response vs DMSO in test [2] is 103% (inactive); in [4], 90.1% (inactive). In addition, the percent response of DMSO control in test [3] was 109% (inactive). Moreover, the GFP response, % of DMSO in [5] is 108% (inactive). Moreover, the double positive events in test [6] was 62.7%. Also, the vesicle binding response in test [6] was 203% (inactive). The values for the inhibition in test [7], in test [11] and in [15] were 2.66% (inactive), 1.75% (inactive) and 6% (inactive), respectively. Moreover, in test [8], the superoxide response (% of plate) was 105% (inactive). Besides, the aptamer binding inhibition in [9] was 1% (inactive). Besides, the figures for the response in [10] and in [12] were -6.59% (inactive) and -0.8% (inactive), respectively. For the same compound, the binding (% of control) in test [13] was 98.4% (inactive). Moreover, the efflux inhibition (fraction of control) in test [14] was 0.08 (inactive). Besides, the differentiation response in test [16] is -9.53% (inactive).

As for `COc1ccc2c(c1OC)C(C1c3c(cc4c(c3OC)OCO4)CCN1C)OC2=O` (stereo not given), the percent of DMSO control GFP in test [1] is 107% (inactive). In addition, the GFP response vs DMSO in [2] is 93% (inactive); in test [4] it was 88.7% (inactive). Further, in [3], the percent response of DMSO control was 121% (inactive). The GFP response, % of DMSO in [5] is 111% (inactive). In addition, the double positive events in [6] came to 60.6%. Besides, in test [6], the vesicle binding response was 54.2% (inactive). The inhibition is -23.3% (inactive) in test [7], -1.99% (inactive) in test [11] and 6% (inactive) in [15]. For the same compound, in [8], the superoxide response (% of plate) is 95.3% (inactive). Further, the aptamer binding inhibition in [9] is 1% (inactive). Further, the response was -7.53% (inactive) in test [10] and 2.98% (inactive) in [12]. The binding (% of control) in test [13] is 98.9% (inactive). Further, the efflux inhibition (fraction of control) in [14] is 0.02 (inactive). Moreover, in test [16], the differentiation response is -2.69% (inactive).
